Rows were chosen to be rich in hits. Some 9.2% of all compounds tested hit in one or more screens of this group.
Rab9 promoter act: Rab9 promoter activation. 2.8% of 320,000 active. Huh7 Rab9 promoter-luciferase reporter, luminescence, 24 h. Potency, µM (top dose mostly 9.22 µM), without a hit: top-dose activation, negative = inhibition, hits mostly activators; note: % of control where 0% means no effect; nearly all actives have a fitted effect of over 60% in size
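Luciferase signal after 10 min detection reagent at ambient indicates Rab9 promoter upregulation; stably transfected Huh7 cells were treated 24 h with compound in DMSO at 37 °C, 5% CO2.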
NPC1 promoter act: activates the NPC1 promoter; Huh7 NPC1 promoter luciferase reporter, 24 h; Potency, µM (titrated, usually from 9.22 µM), inactives show top-dose activation, actives largely listed as activators; 2.4% of 320,000 active; note: % of control where 0% means no effect; nearly all actives have a fitted effect of over 60% in size
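Compounds in DMSO were transferred onto Huh7 NPC1-luciferase reporter cells pre-incubated 2 h; after 24 h at 37 °C, Amplite reagent was dispensed and luminescence recorded 10 min later.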
SMN2 splice up: increases expression of the SMN2 splice variant | HEK293 SMN2-luciferase splicing reporter, luminescence, 30-36 h | Potency, µM (series often up to 46.1 µM), for inactives: at the highest dose activity change, positive = activation, hits mostly activators | 2.8% of 210,000 active | AID 1458; note: % of control where 0% means no effect; nearly all actives have a fitted effect of over 55% in size
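HEK293 cells carry an SMN2 minigene-luciferase reporter in which exon 7 inclusion puts luciferase in frame. Cells were seeded at 2000 cells/well, attached for 10-12 hours, then exposed to compounds for 30-36 hours at 37C before ONE-Glo luminescence.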
ELG1 genotox: induces genotoxicity in HEK293T cells with luciferase-tagged ELG1; HEK293T ELG1-luciferase reporter, luminescence, 16 h; Potency, µM (highest dose often 46 µM), without a hit: at the top dose activity change, positive = activation, hits mostly activators; 1.3% of 330,000 active; note: % of control where 0% means no effect; nearly all actives have a fitted effect of over 60% in size
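DMSO vehicle served as control against compound-treated ELG1-luciferase HEK293T cells; exposure lasted 16 hr at 37 °C and 5% CO2, followed by ONE-Glo luminescence detection after 30 min.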
FLuc modulator: inhibits or activates purified firefly luciferase, miR-21 counter-screen. purified FLuc, Km substrates, luminescence inhibition. Potency, µM (highest dose often 57.5 µM), for the others: at the top dose activity change, negative = inhibition, most hits filed as inhibitors. 6.9% of 360,000 active;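 note: plate controls were vehicle for no effect and reference inhibitor for full effect; nearly all actives have a fitted effect of over 55% in size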
Target sequence (P08659 whole entry, looked up): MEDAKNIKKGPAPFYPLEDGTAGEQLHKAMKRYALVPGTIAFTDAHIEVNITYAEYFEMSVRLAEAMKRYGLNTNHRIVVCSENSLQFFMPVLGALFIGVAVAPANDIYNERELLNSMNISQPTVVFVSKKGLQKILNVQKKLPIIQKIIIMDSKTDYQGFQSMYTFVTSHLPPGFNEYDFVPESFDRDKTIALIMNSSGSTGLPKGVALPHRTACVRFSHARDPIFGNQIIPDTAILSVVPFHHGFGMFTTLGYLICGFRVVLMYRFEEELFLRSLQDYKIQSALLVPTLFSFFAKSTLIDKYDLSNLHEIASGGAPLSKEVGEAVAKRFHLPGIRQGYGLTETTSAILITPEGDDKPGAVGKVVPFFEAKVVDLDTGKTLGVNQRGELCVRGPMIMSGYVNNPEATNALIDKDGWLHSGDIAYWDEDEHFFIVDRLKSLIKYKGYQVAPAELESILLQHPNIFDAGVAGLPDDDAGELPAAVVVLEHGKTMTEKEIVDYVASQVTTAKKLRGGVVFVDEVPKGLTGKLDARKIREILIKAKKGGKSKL
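Purified P. pyralis luciferase (10nM final) with 10uM D-luciferin and 10uM ATP (Km levels) in 50mM Tris acetate pH 7.5, 10mM Mg acetate, 0.01% Tween-20, 0.05% BSA; qHTS 6-point titration, ~60 µM downward; luminescence read.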
ELG1 repair inh: inhibitors of ELG1-dependent DNA repair in HEK293T cells; HEK293T ELG1-luciferase reporter, luminescence, 16 h; DNA damage induced by 5-fluorouridine; Potency, µM (titrated, usually from 46.1 µM), without a hit: at the highest dose activity change, negative = inhibition, most hits filed as inhibitors; AID 504467; 2.3% of 330,000 active; note: % is set by controls: 0 for no effect and ±100 for the full control effect; nearly all actives have a fitted effect of over 55% in size
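Step one: seed 2,000 cells per well. Step two: pin-transfer compound or DMSO alongside 5-fluorouridine. Step three: incubate 16 hr, 37 °C, 5% CO2. Step four: add ONE-Glo, wait 30 min, read luminescence.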
An asterisk follows results filed as active; u = inconclusive; x = no result given; [ ] = dose if it differs, or a comment. Calls come from the whole dose curve; as a rule, active = well fitted curve in the direction sought with a large enough effect; inconclusive = small, poorly fitted or top-dose-only effect, or another doubt; inactive = no such curve, though single readings can be large; an effect the other way counts as inactive or inconclusive. Potency is the fitted concentration of half-maximal effect.

SMILES	Rab9 promoter act	NPC1 promoter act	SMN2 splice up	ELG1 genotox	FLuc modulator	ELG1 repair inh
Cc1noc(NS(=O)(=O)c2ccc(N/C=C/C(=O)c3ccc4c(c3)OCO4)cc2)c1C	5%	17%	5%	12%	11µM*	20%
COc1cc(O)c(C(=O)/C=C/c2ccccc2)c(OC)c1	15%	4%	-30%	6%	11µM*	u
O=C(COc1ccc(F)cc1Cl)NC1CCCCCC1	2.2µM*	4µM*	x	u	8.5µM*	u
NS(=O)(=O)c1ccc(N/C=C/C(=O)c2ccc(Br)cc2)cc1	2.8µM*	u	u	u	-13%	u
CC(C)CN(C)C(=O)CCc1nnc(Cc2cccc(C(F)(F)F)c2)o1	2.8µM*	u	x	u	24µM*	u
COc1ccccc1NC(=O)CSc1oc(-c2ccc(F)cc2)nc1S(=O)(=O)c1ccc(Br)cc1	x	x	6%	x	2%	x
COc1ccc(C2CC(c3ccccc3)=NN2c2ccc(N)cc2)cc1 (stereo unspecified)	4%	-5%	8%	13%	9.5µM*	-22%
O=C(Cn1c(=S)[nH]c2ncccc2c1=O)NCCc1ccccc1	3%	1%	19%	-7%	8%	7%
O=C(O)c1ccc(N/N=C/c2cccc(C(F)(F)F)c2)cc1	0.63µM*	0.56µM*	x	u	3.4µM*	u
O=C(Nc1ncccc1O)c1cc2ccccc2o1	0.63µM*	3.2µM*	x	u	3.4µM*	u
O=C(Nc1ccc(CN2CCOCC2)cc1)c1ccccc1F	u	3.2µM*	11µM*	u	u	u
COc1ccc(NC(=O)c2nc(-c3ccc(C)cc3)n3c2CCCCC3)cc1	x	x	x	x	-10%	x
COc1ccc(-c2ccc3c(N)c(C(=O)NC(C)C)sc3n2)cc1OC	12%	0%	x	2%	17µM*	-22%
O=C(O)c1cn(-c2ccccc2)nc1-c1ccncc1	-3%	0%	u	1%	u	-1%
CCCC1CCC(C(=O)n2nc(N)c3cc4ccc(OC)cc4nc32)CC1 (stereo unspecified)	-2%	0%	-12%	-10%	-1%	5.8µM*
COC(=O)c1c(C)[nH]c(C(C)=O)c1C	-1%	-1%	-24%	0%	8%	9%
CCOc1ccc(NC(=O)CSc2nc3c(oc4ccccc43)c(=O)n2CCOC)cc1	x	x	-5%	x	-6%	x
O=C(Nc1nccs1)c1ccc(Br)o1	u	25%	11µM*	13%	u	u
COC(=O)c1ccc(NC(=O)Cc2ccc(C)cc2)cc1	4%	5%	-11%	1%	0%	13%
CC(=O)Nc1ccc2nc(NC(=O)c3cccs3)sc2c1	0.32µM*	0.63µM*	x	u	2.1µM*	u
Cc1ccc(-n2c(C)cc(C(=O)CN3CCOCC3)c2C)cc1	u	24%	11%	4%	u	u
Oc1cccc(-c2nc3c4c(ncn3n2)-c2ccccc2CC42CCCC2)c1	2%	-4%	-25%	-13%	2%	8.2µM*
C=CCSc1ncc(-c2ccccc2)cn1	26%	24%	11%	15%	15µM*	u
C=CCOC(=O)C1=C(C)NC(SCC(N)=O)=C(C#N)C1c1cccs1 (stereo unspecified)	-5%	0%	-6%	-2%	1%	-13%
CC1(C)Cc2c(sc(NC(=O)C(=O)N3CCCC3)c2C(N)=O)CO1	5%	-1%	x	10%	0%	6%
SMILES	Rab9 promoter act	NPC1 promoter act	SMN2 splice up	ELG1 genotox	FLuc modulator	ELG1 repair inh
Cc1cc(C)nc(NS(=O)(=O)c2ccc(N=NN(C)C)cc2)n1	-2%	-2%	x	0%	-4%	-11%
Cc1csc(NC(=O)c2ccc(Cl)cc2[N+](=O)[O-])n1	4.5µM*	u	11µM*	u	27µM*	u
CC(=O)c1ccc(OCc2cc(=O)n3ccsc3n2)cc1	4µM*	u	u	u	u	u
O=C(Nc1ccccn1)C1CCCN(c2ncnc3c2nc2n3CCCCC2)C1 (stereo unspecified)	-9%	-3%	x	-7%	-2%	-27%
Cc1ccccc1Nc1nc2ccccc2s1	2.5µM*	3.5µM*	11µM*	u	4.8µM*	u
O=C(CSc1ncccc1-c1nc2ccccc2[nH]1)N1CCCCC1	12%	10%	5%	15%	17µM*	u
Cc1cc(N/C=C\c2nnnn2-c2ccccc2)no1	2%	11%	30%	13%	u	u
O=C(CSc1nnc(CNC(=O)c2ccccc2)o1)NCc1ccc2c(c1)OCO2	4%	6%	x	0%	0%	-6%
Cc1nnc(SCC(=O)c2ccc(Cl)cc2)s1	26%	1%	7%	4%	u	0%
Nc1ncccc1OCc1ccc(Cl)c(Cl)c1	1.4µM*	2.8µM*	x	u	7.6µM*	u
COc1cccc(NC(=O)c2cc(CN3CCOCC3)on2)c1	x	x	x	x	-11%	x
COc1ccc2nc(N3C(=O)CC(Cc4ccc(C)cc4)C3=O)sc2c1 (stereo unspecified)	-2%	0%	-7%	-1%	u	-8%
CCOc1c(Cl)cc(/C=N/NC(N)=S)cc1OC	-4%	2%	24%	7%	0%	1%
CN1CCN(NC(=O)c2cc(-c3ccc(Br)s3)nc3ccccc23)CC1	-1%	-5%	x	23%	u	18%
Cc1cc(C(=O)Nc2cc(C)n(Cc3ccc(Cl)cc3)n2)no1	-2%	5%	-18%	-3%	-25%	-19%
CS(=O)(=O)N(CC(=O)Nc1cccc(Br)c1)Cc1ccccc1	-3%	1%	x	-6%	1%	-11%
O=C(COC(=O)c1ccc(O)cc1)Nc1cc(C(F)(F)F)ccc1Cl	-2%	-4%	12%	-4%	1%	-6%

Screening data deposited in PubChem by National Center for Advancing Translational Sciences (NCATS).
